# Laboratory results reported in PubChem BioAssay (NCI).
# Compounds without any hit were thinned out: in the full panel of roughly 79,000, 15% have a hit. Unmarked numbers belong to inactive results. Activity calls are given as the source filed them. Cut-off read from the data, not from the text of the source: active = growth inhibition above about 70%; inactive = the rest.
# Tests used:
# [1] = NCI Yeast Anticancer Drug Screen. Data for the rad52 strain (AID 147);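 note: 0% = growth of vehicle-treated control cultures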; details: S. cerevisiae rad52 mutant growth inhibition, active compounds read high
# Outline: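 Read-out: growth inhibition versus vehicle-treated controls. Cells were a DNA repair-deficient yeast strain treated with compounds.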
# [2] = NCI Yeast Anticancer Drug Screen. Data for the wt1 strain (AID 149);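 note: 0% = growth of vehicle-treated wt1 cultures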; details: S. cerevisiae wt1 strain (SPY 50644) growth inhibition, active compounds read high
# Outline: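 Using yeast strain wt1, compound-induced growth inhibition was determined against vehicle-treated cultures.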
# [3] = NCI Yeast Anticancer Drug Screen. Data for the rad50EPP+ strain (AID 151);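 note: 0% = growth of vehicle-treated control cultures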; details: S. cerevisiae rad50 mutant strain, active compounds read high
# Outline: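 Growth inhibition read against vehicle controls in rad50EPP+ yeast, a strain altered in DNA damage repair, after compound exposure.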
# [4] = NCI Yeast Anticancer Drug Screen. Data for the mgt1 strain (AID 153); details: S. cerevisiae mgt1 mutant growth inhibition, active compounds read high
# Outline: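 mgt1 yeast grown with test compound; read-out is growth inhibition versus vehicle-treated cultures.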
# [5] = NCI Yeast Anticancer Drug Screen. Data for the rad50 strain (AID 155);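 note: 0% = growth of vehicle-only cultures of the same strain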; details: S. cerevisiae rad50 strain growth inhibition, active compounds read high
# Outline: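 Relative growth inhibition (compound vs vehicle) was measured in yeast with a defined repair-gene alteration.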
# [6] = NCI Yeast Anticancer Drug Screen. Data for the mec2-1 strain (AID 157); details: S. cerevisiae mec2-1 strain, active compounds read high
# Outline: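 Yeast mec2-1 mutant treated with compound. Readout: growth inhibition vs vehicle controls.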
# [7] = NCI Yeast Anticancer Drug Screen. Data for the rad14 strain (AID 159);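 note: 0% = growth of vehicle-treated control cultures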; details: S. cerevisiae rad14 strain growth inhibition, active compounds read high
# Outline: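 Screen for anticancer potential: a yeast strain altered in DNA damage repair is grown with compound, and reduced growth is quantified against vehicle controls.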
# [8] = NCI Yeast Anticancer Drug Screen. Data for the sgs1 mgt1 strain (AID 161);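 note: 0% = growth of cultures given vehicle only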; details: S. cerevisiae sgs1 mgt1 strain, active compounds read high
# Outline: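 Read-out: growth inhibition vs vehicle controls. Cells: mutant yeast strain deficient in DNA damage repair.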
# [9] = NCI Yeast Anticancer Drug Screen. Data for the CLN2oe strain (AID 163);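 note: 0% = growth of vehicle-only control cultures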; details: S. cerevisiae CLN2oe strain, active compounds read high
# Outline: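 Read-out: yeast growth inhibition, expressed relative to vehicle-only controls. The strain bears an engineered cell-cycle alteration.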
# [10] = NCI Yeast Anticancer Drug Screen. Data for the cln2 rad14 strain (AID 165);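 note: 0% = growth equal to vehicle treated cultures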; details: S. cerevisiae cln2 rad14 strain, active compounds read high
# Outline: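 cln2 rad14 yeast strain; compound exposure; growth inhibition read vs vehicle controls.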
# [11] = NCI Yeast Anticancer Drug Screen. Data for the bub3 strain (AID 167); details: S. cerevisiae bub3 mutant strain, active compounds read high
# Outline: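 Screening used yeast with an engineered genetic alteration affecting cell cycle control. Compound-exposed cultures were compared with vehicle cultures, and reduced growth was taken as inhibition.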
# [12] = NCI Yeast Anticancer Drug Screen. Data for the wt2 strain (AID 169);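 note: 0% = growth of vehicle-treated yeast cultures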; details: S. cerevisiae wt2 strain growth inhibition, active compounds read high
# Outline: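 Read-out: growth inhibition versus vehicle-treated control cultures after compound exposure of the yeast strain.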
# [13] = NCI Yeast Anticancer Drug Screen. Data for the mlh1 strain (AID 171);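 note: 0% = growth of vehicle-treated control cultures of the same strain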; details: S. cerevisiae mlh1 strain growth inhibition, active compounds read high
# Outline: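 Read-out: growth inhibition versus vehicle controls. Strain: engineered yeast with a defined DNA repair or cell cycle defect, compound-treated.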
# [14] = NCI Yeast Anticancer Drug Screen. Data for the sgs1 strain (AID 173);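 note: 0% = growth of vehicle-only control cultures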; details: S. cerevisiae sgs1 mutant, active compounds read high
# Outline: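 Read-out: yeast growth inhibition relative to vehicle controls, following compound exposure of a strain with a defined DNA repair/cell cycle alteration.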
# [15] = NCI Yeast Anticancer Drug Screen. Data for the mlh1 rad18 strain (AID 175); details: S. cerevisiae mlh1 rad18 strain growth inhibition, active compounds read high
# Outline: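 Yeast w/ defined DNA-repair lesions; compound exposure; growth vs vehicle controls → % inhibition.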
# [16] = NCI Yeast Anticancer Drug Screen. Data for the rad18 strain (AID 177); details: S. cerevisiae rad18 mutant growth inhibition, active compounds read high
# Outline: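 Readout: growth inhibition vs vehicle controls. Cells: genetically altered yeast strain, DNA repair defect.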
# [17] = at 5.0 µM (retest, dose inferred, filed as 0.5)
# [18] = at 50.0 µM (retest, dose inferred, filed as 5.0)
compound,measurement,setting,value
c1cc(-c2sc(-c3ccncc3)c(-c3ccncc3)c2-c2ccncc2)ccn1,growth inhibition,[1]; at 1.2 µM,4%
same,growth inhibition,[1]; at 3.7 µM,17%
same,growth inhibition,[1]; at 11.0 µM,63%
same,growth inhibition,[1]; at 33.0 µM,91% (active)
same,growth inhibition,[1]; at 100.0 µM,97% (active)
same,growth inhibition,[2]; at 1.2 µM,2%
same,growth inhibition,[2]; at 3.7 µM,-1%
same,growth inhibition,[2]; at 11.0 µM,0%
same,growth inhibition,[2]; at 33.0 µM,12%
same,growth inhibition,[2]; at 100.0 µM,58%
same,growth inhibition,[3]; at 1.2 µM,5%
same,growth inhibition,[3]; at 3.7 µM,18%
same,growth inhibition,[3]; at 11.0 µM,34%
same,growth inhibition,[3]; at 33.0 µM,68%
same,growth inhibition,[3]; at 100.0 µM,82% (active)
same,growth inhibition,[4]; at 1.2 µM,0%
same,growth inhibition,[4]; at 3.7 µM,2%
same,growth inhibition,[4]; at 11.0 µM,2%
same,growth inhibition,[4]; at 33.0 µM,25%
same,growth inhibition,[4]; at 100.0 µM,87% (active)
same,growth inhibition,[5]; at 1.2 µM,10%
same,growth inhibition,[5]; at 3.7 µM,19%
same,growth inhibition,[5]; [17],12%
same,growth inhibition,[5]; at 11.0 µM,69%
same,growth inhibition,[5]; at 33.0 µM,90% (active)
same,growth inhibition,[5]; [18],81% (active)
same,growth inhibition,[5]; at 50.0 µM,96.3% (active)
same,growth inhibition,[5]; at 100.0 µM,96% (active)
same,growth inhibition,[6]; at 1.2 µM,3%
same,growth inhibition,[6]; at 3.7 µM,3%
same,growth inhibition,[6]; [17],-5%
same,growth inhibition,[6]; at 11.0 µM,11%
same,growth inhibition,[6]; at 33.0 µM,46%
same,growth inhibition,[6]; [18],0%
same,growth inhibition,[6]; at 50.0 µM,21.1%
same,growth inhibition,[6]; at 100.0 µM,93% (active)
same,growth inhibition,[7]; at 1.2 µM,3%
same,growth inhibition,[7]; at 3.7 µM,-4%
same,growth inhibition,[7]; at 11.0 µM,5%
same,growth inhibition,[7]; at 33.0 µM,26%
same,growth inhibition,[7]; at 100.0 µM,75% (active)
same,growth inhibition,[8]; [17],-5%
same,growth inhibition,[8]; [18],50%
same,growth inhibition,[8]; at 50.0 µM,46.8%
same,growth inhibition,[9]; at 1.2 µM,-7%
same,growth inhibition,[9]; at 3.7 µM,1%
same,growth inhibition,[9]; at 11.0 µM,-1%
same,growth inhibition,[9]; at 33.0 µM,25%
same,growth inhibition,[9]; at 100.0 µM,89% (active)
same,growth inhibition,[10]; [17],-48%
same,growth inhibition,[10]; [18],5%
same,growth inhibition,[10]; at 50.0 µM,45.6%
same,growth inhibition,[11]; at 1.2 µM,1%
same,growth inhibition,[11]; at 3.7 µM,7%
same,growth inhibition,[11]; [17],-12%
same,growth inhibition,[11]; at 11.0 µM,25%
same,growth inhibition,[11]; at 33.0 µM,54%
same,growth inhibition,[11]; [18],18%
same,growth inhibition,[11]; at 50.0 µM,51.1%
same,growth inhibition,[11]; at 100.0 µM,89% (active)
same,growth inhibition,[12]; at 1.2 µM,0%
same,growth inhibition,[12]; at 3.7 µM,0%
same,growth inhibition,[12]; at 11.0 µM,0%
same,growth inhibition,[12]; at 33.0 µM,17%
same,growth inhibition,[12]; at 100.0 µM,79% (active)
same,growth inhibition,[13]; at 1.2 µM,7%
same,growth inhibition,[13]; at 3.7 µM,4%
same,growth inhibition,[13]; at 11.0 µM,7%
same,growth inhibition,[13]; at 33.0 µM,16%
same,growth inhibition,[13]; at 100.0 µM,92% (active)
same,growth inhibition,[14]; at 1.2 µM,3%
same,growth inhibition,[14]; at 3.7 µM,7%
same,growth inhibition,[14]; at 11.0 µM,15%
same,growth inhibition,[14]; at 33.0 µM,42%
same,growth inhibition,[14]; at 100.0 µM,77% (active)
same,growth inhibition,[15]; [17],2%
same,growth inhibition,[15]; [18],46%
same,growth inhibition,[15]; at 50.0 µM,79.7% (active)
same,growth inhibition,[16]; at 1.2 µM,10%
same,growth inhibition,[16]; at 3.7 µM,-1%
same,growth inhibition,[16]; at 11.0 µM,6%
same,growth inhibition,[16]; at 33.0 µM,23%
same,growth inhibition,[16]; at 100.0 µM,86% (active)
CCOC(=O)/C(=C\c1ccc(F)cc1)C(C)=O,growth inhibition,[1]; at 1.2 µM,-43%
same,growth inhibition,[1]; at 3.7 µM,-17%
same,growth inhibition,[1]; at 11.0 µM,57%
same,growth inhibition,[1]; at 33.0 µM,94% (active)
same,growth inhibition,[1]; at 100.0 µM,98% (active)
same,growth inhibition,[2]; at 1.2 µM,-17%
same,growth inhibition,[2]; at 3.7 µM,4%
same,growth inhibition,[2]; at 11.0 µM,48%
same,growth inhibition,[2]; at 33.0 µM,93% (active)
same,growth inhibition,[2]; at 100.0 µM,98% (active)
same,growth inhibition,[3]; at 1.2 µM,8%
same,growth inhibition,[3]; at 3.7 µM,30%
same,growth inhibition,[3]; at 11.0 µM,68%
same,growth inhibition,[3]; at 33.0 µM,93% (active)
same,growth inhibition,[3]; at 100.0 µM,98% (active)
same,growth inhibition,[4]; at 1.2 µM,-19%
same,growth inhibition,[4]; at 3.7 µM,6%
same,growth inhibition,[4]; at 11.0 µM,77% (active)
same,growth inhibition,[4]; at 33.0 µM,96% (active)
same,growth inhibition,[4]; at 100.0 µM,99% (active)
same,growth inhibition,[5]; at 1.2 µM,-7%
same,growth inhibition,[5]; at 3.7 µM,19%
same,growth inhibition,[5]; [17],30%
same,growth inhibition,[5]; at 11.0 µM,72% (active)
same,growth inhibition,[5]; at 33.0 µM,95% (active)
same,growth inhibition,[5]; [18],97% (active)
same,growth inhibition,[5]; at 50.0 µM,91.8% (active)
same,growth inhibition,[5]; at 100.0 µM,97% (active)
same,growth inhibition,[6]; at 1.2 µM,-43%
same,growth inhibition,[6]; at 3.7 µM,-3%
same,growth inhibition,[6]; [17],0%
same,growth inhibition,[6]; at 11.0 µM,74% (active)
same,growth inhibition,[6]; at 33.0 µM,95% (active)
same,growth inhibition,[6]; [18],98% (active)
same,growth inhibition,[6]; at 50.0 µM,93.8% (active)
same,growth inhibition,[6]; at 100.0 µM,97% (active)
same,growth inhibition,[7]; at 1.2 µM,-11%
same,growth inhibition,[7]; at 3.7 µM,-4%
same,growth inhibition,[7]; at 11.0 µM,61%
same,growth inhibition,[7]; at 33.0 µM,95% (active)
same,growth inhibition,[7]; at 100.0 µM,97% (active)
same,growth inhibition,[8]; [17],21%
same,growth inhibition,[8]; [18],97% (active)
same,growth inhibition,[8]; at 50.0 µM,93% (active)
same,growth inhibition,[9]; at 1.2 µM,6%
same,growth inhibition,[9]; at 3.7 µM,4%
same,growth inhibition,[9]; at 11.0 µM,67%
same,growth inhibition,[9]; at 33.0 µM,96% (active)
same,growth inhibition,[9]; at 100.0 µM,98% (active)
same,growth inhibition,[10]; [17],9%
same,growth inhibition,[10]; [18],93% (active)
same,growth inhibition,[10]; at 50.0 µM,89% (active)
same,growth inhibition,[11]; at 1.2 µM,9%
same,growth inhibition,[11]; at 3.7 µM,37%
same,growth inhibition,[11]; [17],48%
same,growth inhibition,[11]; at 11.0 µM,91% (active)
same,growth inhibition,[11]; at 33.0 µM,97% (active)
same,growth inhibition,[11]; [18],97% (active)
same,growth inhibition,[11]; at 50.0 µM,92.1% (active)
same,growth inhibition,[11]; at 100.0 µM,98% (active)
same,growth inhibition,[12]; at 1.2 µM,-35%
same,growth inhibition,[12]; at 3.7 µM,-17%
same,growth inhibition,[12]; at 11.0 µM,62%
same,growth inhibition,[12]; at 33.0 µM,95% (active)
same,growth inhibition,[12]; at 100.0 µM,98% (active)
same,growth inhibition,[13]; at 1.2 µM,2%
same,growth inhibition,[13]; at 3.7 µM,42%
same,growth inhibition,[13]; at 11.0 µM,88% (active)
same,growth inhibition,[13]; at 33.0 µM,97% (active)
same,growth inhibition,[13]; at 100.0 µM,97% (active)
same,growth inhibition,[14]; at 1.2 µM,-2%
same,growth inhibition,[14]; at 3.7 µM,22%
same,growth inhibition,[14]; at 11.0 µM,72% (active)
same,growth inhibition,[14]; at 33.0 µM,97% (active)
same,growth inhibition,[14]; at 100.0 µM,98% (active)
same,growth inhibition,[16]; at 1.2 µM,-34%
same,growth inhibition,[16]; at 3.7 µM,14%
same,growth inhibition,[16]; at 11.0 µM,77% (active)
same,growth inhibition,[16]; at 33.0 µM,94% (active)
same,growth inhibition,[16]; at 100.0 µM,97% (active)
